# Results from the supplement of paper PMC6555819.
# Test system: FXR:RXRa (NR concentration 270 nM, RXRa partner concentration 90 nM)
# Test: PBM binding z-score (relative to random genomic background probes); higher = stronger binding; sequences stand for … in GC…GCGATTGACAGCGTAGAATGAAGG
# How it was run: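 Each nuclear receptor dimer, without ligand, was incubated for 1 h on custom Agilent 4×180K protein-binding microarrays. Binding was detected with antibodies against each partner (one per run), and scanned fluorescence was regression-normalized. The binding z-scores are referenced to random human genomic background probes.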
row,Sequence,PBM binding z-score
1,TGTCAAAGTTCAAAGGTAATGTAAGTATCCACAC,7.19
2,GCTTGTAGATCTAGGTTAAGAAAGACTAAGCTAA,-0.373
3,TCTAGTTGGTCACGGAGGTCACATACGACGGGTA,3.08
4,TGAATGAGGTTAAAGATCAGCGAACGTGGCGTCG,2.99
5,TCTTGTACATCAATAGAGGTTAAGAAAGTGCGCT,0.725
6,GGAACGCGGGCAAGTTGATAGCAGAGTTTGATGG,-0.639
7,AGTCAAAGTTCAGGACGAGGTAACGGAAAGCACG,3.52
8,ACAGACAGGTGAGAGAAGGTAACTCAGCTGGACG,0.34
9,TCATATAGGTAAATGCTAGGGGAAAGTCCGATCT,0.958
10,CCTTACGGGTCACTCCAGGTTATTGCATCGGAGT,5
11,GCAGACAGGAGAAACGCAGGTAACTCAGGGTGGC,-0.504
12,CCGAGTACGTTATGGGGCATTCAGGCAACGGTGA,-0.345
13,TCGAGTAGGCTAGTCGGGGCATTCAGCCAACATA,-0.433
14,CCAGACAGGTGAAAGGTAACTCAGTCTGGTACGC,0.692
15,CTCGAAAGGTCGGTTGAGGTGAGGATACGGATAA,3.07
16,TTACCAAGGTGAAGGTAGTTGATCCCTCTGTAGA,0.475
17,CCGACCGGGGCATAAGGTTACCATAAGCCAGCCC,0.604
18,CATACAGGGTCAGCTCGGCCAGAGTAGGGACGGC,4.13
19,ACTTGTTGGTCAGCTGAGGTCACACACAATTCGG,3.37
20,CCTGCTAGGTAATGGTCAGCTAATCTACAGTATG,-0.151

row,Sequence,PBM binding z-score
1,CGTCCAGGGTCATAGGAGGTCAGTGAAGACAGAT,7.36
2,CCTTACGGTTCACTCCAGGTTATAGCATCGGAGT,2.82
3,AGTCAGAGTTCAGGACGAGGTAACGTAAAGCACG,3.72
4,TCAGACAGGCGAAGGTAACTCAGGTACGCAGTCG,0.672
5,CGCCCAAGGTCAGAGAGGTCAGTGAATGCCGAGT,6.04
6,GCATATAGGTAATACAAAGTGAAAGTCCGATTGT,-0.614
7,CGAACTAGATCATCCAGGACAGTGAATACATTGA,0.155
8,CTACCAAGGTGAACAAGGTGGTTGATTACTATTC,0.298
9,ACATACGGGTCAACGAGGTTATAGCACGCGTATA,5.59
10,CGTCCAAGGTCAAGGTCAGTAAAAGAGACTCGAA,7.33
11,GCGACTGGGGCATCAGCAGGTAACCATAACTTAA,-0.303
12,ATATGTAGATTAGCTGGGGTCATTCAGACTAGGC,3.43
13,ACTAGTTGGTCAGCTGAGGTCCCACACAATTCGG,0.639
14,AGAGTGAGGTTATACGTAGATCAGGGAAGAAAGT,2.32
15,GCTAGCAGGCCATTTGGGGCACTCAATGACGGGC,-0.254
16,GCTAGTTGGTCAGGAAAAGGTCACACACCGGTCG,3.35
17,CCGACTGGGGCATAAGGTTACCACAAGCCAGCCC,0.502
18,ACTAGTTGGTCAGCAGAGGTCACACACAATTCGG,4.13
19,TCTTGTAGATCAAAGGTTAAAAAAGCCGAAGCCT,1.88
20,CCGACTGGTGCATAAGGTTACCATAAGCCAGCCC,0.236
